Experiment [1] can be described thus: NCI Yeast Anticancer Drug Screen. Data for the rad50 strain (AID 155).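 Further: 0% = growth of vehicle-only cultures of the same strain.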 The note with it: S. cerevisiae rad50 strain growth inhibition, active compounds read high. The gist of the method: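 Readout: growth inhibition relative to vehicle-treated cultures. Compound exposure was carried out in a genetically defined yeast strain deficient in DNA damage repair.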
Experiment [2] is described as follows: NCI Yeast Anticancer Drug Screen. Data for the mec2-1 strain (AID 157). The note with it: S. cerevisiae mec2-1 strain, active compounds read high. The gist of the method:
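Each compound was tested on mec2-1 yeast, a strain altered in DNA damage repair or cell cycle control. Growth inhibition is reported relative to vehicle.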

Experiment [3] is described as follows: NCI Yeast Anticancer Drug Screen. Data for the sgs1 mgt1 strain (AID 161).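 Further: 0% = growth of cultures given vehicle only.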 The note with it: S. cerevisiae sgs1 mgt1 strain, active compounds read high. The gist of the method: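 Inhibition of yeast growth, normalised to vehicle-treated controls, is reported for a strain bearing genetic alterations in DNA damage repair.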
Experiment [4] can be described thus: NCI Yeast Anticancer Drug Screen. Data for the cln2 rad14 strain (AID 165).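 Further: 0% = growth equal to vehicle treated cultures.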 Conditions: S. cerevisiae cln2 rad14 strain, active compounds read high. The gist of the method: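 Test compounds were added to cln2 rad14 yeast cultures; inhibition of growth was then determined by comparison with vehicle treatment.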
Experiment [5] can be described thus: NCI Yeast Anticancer Drug Screen. Data for the bub3 strain (AID 167). The note with it: S. cerevisiae bub3 mutant strain, active compounds read high. The gist of the method: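 Readout: yeast growth inhibition, expressed relative to vehicle-only wells. The test organism is a mutant strain from a panel with lesions in DNA repair or checkpoint genes.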
Experiment [6] is described as follows: NCI Yeast Anticancer Drug Screen. Data for the mlh1 rad18 strain (AID 175). Conditions: S. cerevisiae mlh1 rad18 strain growth inhibition, active compounds read high. The gist of the method:
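Inhibition values reflect reduced growth of mutant yeast versus vehicle-treated controls following compound exposure; the mutations affect DNA damage repair.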

Where [7] appears, read: at 5.0 µM (retest, dose inferred, filed as 0.5).
[8] abbreviates: at 50.0 µM (retest, dose inferred, filed as 5.0).

The panel holds about 79,000 compounds, 15% with a hit somewhere; the sample as a whole holds those more often. A number with no mark means an inactive call. Active and inactive are the calls of the source. No stated cut-off is given here; in the data, active means growth inhibition above about 70%; inactive means the rest.

As to `CCNC(=S)N/N=C(\C)c1cccc(C)n1`, the growth inhibition is -5% in experiment [1] (setting [7]); 21% in experiment [1] (setting [8]); 54.6% in experiment [1] (at 50.0 µM); -37% in experiment [2] (setting [7]); 34% in experiment [2] (setting [8]); 76.3% (active) in experiment [2] (at 50.0 µM). The growth inhibition is -31% in experiment [3] (setting [7]); 22% in experiment [3] (setting [8]); 54.7% in experiment [3] (at 50.0 µM); -21% in experiment [4] (setting [7]); 24% in experiment [4] (setting [8]); 50.9% in experiment [4] (at 50.0 µM). The growth inhibition in experiment [5] (setting [7]) is -20%; in experiment [5] (setting [8]) it was 27%; in experiment [5] (at 50.0 µM) it was 62%; in experiment [6] (setting [7]), -9%; in experiment [6] (setting [8]), 21%; in experiment [6] (at 50.0 µM) it was 37.2%.
Regarding `ICCCCCCCCCC[n+]1ccc2ccccc2c1`, the growth inhibition in experiment [1] (setting [7]) was 32%; in experiment [1] (setting [8]), 98% (active); in experiment [1] (at 50.0 µM), 88.9% (active); in experiment [2] (setting [7]), 89% (active); in experiment [2] (setting [8]), 99% (active); in experiment [2] (at 50.0 µM), 89.8% (active). Besides, the growth inhibition in experiment [3] (setting [7]) was 52%; in experiment [3] (setting [8]), 99% (active); in experiment [3] (at 50.0 µM), 89.3% (active); in experiment [4] (setting [7]), 42%; in experiment [4] (setting [8]), 99% (active); in experiment [4] (at 50.0 µM) it was 85.4% (active). Moreover, the growth inhibition is 78% (active) in experiment [5] (setting [7]); 99% (active) in experiment [5] (setting [8]); 92.7% (active) in experiment [5] (at 50.0 µM); 28% in experiment [6] (setting [7]); 96% (active) in experiment [6] (setting [8]); 90.5% (active) in experiment [6] (at 50.0 µM).
`O=C1C(=O)N(c2ccc(Cl)c(Cl)c2)C(=O)C(=O)C1c1nc2ccccc2o1`: the growth inhibition in experiment [1] (setting [7]) was 21%; in experiment [1] (setting [8]), 98% (active); in experiment [1] (at 50.0 µM), 97.2% (active); in experiment [2] (setting [7]), 17%; in experiment [2] (setting [8]), 98% (active); in experiment [2] (at 50.0 µM) it was 92.8% (active). Besides, the growth inhibition was 27% in experiment [3] (setting [7]); 95% (active) in experiment [3] (setting [8]); 97.2% (active) in experiment [3] (at 50.0 µM); 22% in experiment [4] (setting [7]); 90% (active) in experiment [4] (setting [8]); 94.8% (active) in experiment [4] (at 50.0 µM). Moreover, the growth inhibition is 3% in experiment [5] (setting [7]); 96% (active) in experiment [5] (setting [8]); 83.1% (active) in experiment [5] (at 50.0 µM); 14% in experiment [6] (setting [7]); 95% (active) in experiment [6] (setting [8]); 96.7% (active) in experiment [6] (at 50.0 µM).
For the molecule `COc1ccc(OC(C)=O)c2c1CCC=CC2=O`, the growth inhibition in experiment [1] (setting [7]) was 14%; in experiment [1] (setting [8]), 93% (active); in experiment [1] (at 50.0 µM), 41.9%; in experiment [2] (setting [7]), 24%; in experiment [2] (setting [8]) it was 96% (active); in experiment [2] (at 50.0 µM), 41.9%. Further, the growth inhibition in experiment [3] (setting [7]) is 18%; in experiment [3] (setting [8]), 93% (active); in experiment [3] (at 50.0 µM) it was 61.3%; in experiment [4] (setting [7]) it was 14%; in experiment [4] (setting [8]) it was 80% (active); in experiment [4] (at 50.0 µM), 57%. For the same molecule, the growth inhibition in experiment [5] (setting [7]) was 22%; in experiment [5] (setting [8]), 92% (active); in experiment [5] (at 50.0 µM), 65.3%; in experiment [6] (setting [7]) it was 14%; in experiment [6] (setting [8]) it was 95% (active); in experiment [6] (at 50.0 µM), 74% (active).
`C(=NCCC[Si]12OCCN(CCO1)CCO2)c1ccc(C=NCCC[Si]23OCCN(CCO2)CCO3)cc1`: the growth inhibition in experiment [1] (setting [7]) is 3%; in experiment [1] (setting [8]) it was -3%; in experiment [1] (at 50.0 µM), 38.1%; in experiment [2] (setting [7]) it was 2%; in experiment [2] (setting [8]), 3%; in experiment [2] (at 50.0 µM) it was 98.3% (active). In addition, the growth inhibition in experiment [3] (setting [7]) is -1%; in experiment [3] (setting [8]), -2%; in experiment [3] (at 50.0 µM), 1.65%; in experiment [4] (setting [7]), 3%; in experiment [4] (setting [8]), -4%; in experiment [4] (at 50.0 µM) it was 87.7% (active). In addition, the growth inhibition in experiment [5] (setting [7]) was 1%; in experiment [5] (setting [8]) it was -3%; in experiment [5] (at 50.0 µM), 76.5% (active); in experiment [6] (setting [7]), 3%; in experiment [6] (setting [8]), 3%; in experiment [6] (at 50.0 µM), 54%.
With `CN1CCC(CCC(=O)OC(C)(C)C)(CN2c3ccccc3Sc3ccccc32)C1` (stereo not given), the growth inhibition is -4% in experiment [1] (setting [7]); 98% (active) in experiment [1] (setting [8]); 99.5% (active) in experiment [1] (at 50.0 µM); -14% in experiment [2] (setting [7]); 96% (active) in experiment [2] (setting [8]); 99.8% (active) in experiment [2] (at 50.0 µM). Further, the growth inhibition in experiment [3] (setting [7]) is -12%; in experiment [3] (setting [8]), 96% (active); in experiment [3] (at 50.0 µM), 99.7% (active); in experiment [4] (setting [7]), -12%; in experiment [4] (setting [8]), 97% (active); in experiment [4] (at 50.0 µM), 96.7% (active). In addition, the growth inhibition is -2% in experiment [5] (setting [7]); 78% (active) in experiment [5] (setting [8]); 96.5% (active) in experiment [5] (at 50.0 µM); 19% in experiment [6] (setting [7]); 99% (active) in experiment [6] (setting [8]); 99.6% (active) in experiment [6] (at 50.0 µM).
Take `O=C(O)C(Cc1cc(I)c(O)c(I)c1)c1ccccc1` (stereo not given): the growth inhibition was -14% in experiment [1] (setting [7]); 29% in experiment [1] (setting [8]); 60.1% in experiment [1] (at 50.0 µM); -1% in experiment [2] (setting [7]); 34% in experiment [2] (setting [8]); 19.2% in experiment [2] (at 50.0 µM). Also, the growth inhibition in experiment [3] (setting [7]) was -25%; in experiment [3] (setting [8]), 38%; in experiment [3] (at 50.0 µM) it was 16.8%; in experiment [4] (setting [7]), -5%; in experiment [4] (setting [8]), 41%; in experiment [4] (at 50.0 µM), 32.6%. The growth inhibition in experiment [5] (setting [7]) is -4%; in experiment [5] (setting [8]) it was 29%; in experiment [5] (at 50.0 µM), 21.9%; in experiment [6] (setting [7]), 0%; in experiment [6] (setting [8]) it was 45%; in experiment [6] (at 50.0 µM), 57.5%.
Take `Cc1cccc2c1Oc1cc(Cl)ccc1C2NC(=O)CCN1CCN(CCO)CC1` (stereo not given): the growth inhibition was 0% in experiment [1] (setting [7]); 29% in experiment [1] (setting [8]); 38% in experiment [1] (at 50.0 µM); -11% in experiment [2] (setting [7]); -13% in experiment [2] (setting [8]); -0.05% in experiment [2] (at 50.0 µM). Besides, the growth inhibition is -3% in experiment [3] (setting [7]); 6% in experiment [3] (setting [8]); 38.1% in experiment [3] (at 50.0 µM); 11% in experiment [4] (setting [7]); 26% in experiment [4] (setting [8]); 25.6% in experiment [4] (at 50.0 µM). The growth inhibition is -8% in experiment [5] (setting [7]); 11% in experiment [5] (setting [8]); 39.4% in experiment [5] (at 50.0 µM); 3% in experiment [6] (setting [7]); 29% in experiment [6] (setting [8]); 70.3% (active) in experiment [6] (at 50.0 µM).
For `Cc1ccc(C)c(S(=O)(=O)Nc2c([N+](=O)[O-])cc([N+](=O)[O-])c3ccccc23)c1`, the growth inhibition in experiment [1] (setting [7]) is 30%; in experiment [1] (setting [8]), 35%; in experiment [1] (at 50.0 µM) it was 85.7% (active); in experiment [2] (setting [7]), 30%; in experiment [2] (setting [8]), 40%; in experiment [2] (at 50.0 µM), 86.6% (active). The growth inhibition in experiment [3] (setting [7]) was 47%; in experiment [3] (setting [8]) it was 29%; in experiment [3] (at 50.0 µM), 87.5% (active); in experiment [4] (setting [7]), 32%; in experiment [4] (setting [8]) it was 54%; in experiment [4] (at 50.0 µM) it was 86% (active). Besides, the growth inhibition is 20% in experiment [5] (setting [7]); 30% in experiment [5] (setting [8]); 79.8% (active) in experiment [5] (at 50.0 µM); 34% in experiment [6] (setting [7]); 59% in experiment [6] (setting [8]); 83.6% (active) in experiment [6] (at 50.0 µM).
For the molecule `O=C1C(CCl)=CS(=O)(=O)c2ccccc21`, the growth inhibition is 10% in experiment [1] (setting [7]); 99% (active) in experiment [1] (setting [8]); 99.1% (active) in experiment [1] (at 50.0 µM); 17% in experiment [2] (setting [7]); 99% (active) in experiment [2] (setting [8]); 99.3% (active) in experiment [2] (at 50.0 µM). For the same molecule, the growth inhibition in experiment [3] (setting [7]) is 16%; in experiment [3] (setting [8]) it was 99% (active); in experiment [3] (at 50.0 µM), 99.2% (active); in experiment [4] (setting [7]), 5%; in experiment [4] (setting [8]) it was 99% (active); in experiment [4] (at 50.0 µM), 99.3% (active). For the same molecule, the growth inhibition was 4% in experiment [5] (setting [7]); 99% (active) in experiment [5] (setting [8]); 99.3% (active) in experiment [5] (at 50.0 µM); 36% in experiment [6] (setting [7]); 99% (active) in experiment [6] (setting [8]); 99.2% (active) in experiment [6] (at 50.0 µM).

For the origin of these results see PubChem BioAssay (NCI).
